Source: PubChem
This is one part of a sample in which hits are shown more often than they occur.
AmpC inh no detg – inhibitors of E. coli AmpC beta-lactamase without detergent | 0.52% of 330,000 active | Potency, µM (doses to about 57.1 µM), for the others: at the highest dose activity change, negative = inhibition, most hits filed as inhibitors | AmpC nitrocefin hydrolysis, absorbance 480 nm, 0.0001% Triton | AID 485341;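 further: potency means the concentration at half of the fitted maximal effect; plate controls were no compound for no effect and no enzyme for full effect; nearly all actives have a fitted effect of over 20% in size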
Target sequence (P00811 whole entry, looked up): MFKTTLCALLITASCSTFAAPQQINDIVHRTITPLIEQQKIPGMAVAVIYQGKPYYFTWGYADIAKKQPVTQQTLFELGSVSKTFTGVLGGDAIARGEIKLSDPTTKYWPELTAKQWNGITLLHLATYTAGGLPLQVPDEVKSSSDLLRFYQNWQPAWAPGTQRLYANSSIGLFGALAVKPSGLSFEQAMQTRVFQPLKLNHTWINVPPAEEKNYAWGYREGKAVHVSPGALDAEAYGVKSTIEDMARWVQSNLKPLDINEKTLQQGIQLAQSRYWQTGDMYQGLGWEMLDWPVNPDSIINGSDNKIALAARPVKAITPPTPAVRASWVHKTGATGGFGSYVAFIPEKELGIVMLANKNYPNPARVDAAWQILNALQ
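20 mM phosphate pH 7.0 + 0.01% (detergent screen) or 0.0001% Triton X-100; 5.3 nM AmpC reagent; cpd preinc 15 min RT; nitrocefin (800 uM stock) to start; A480 q20 s × 4 min; Activity was normalised to no-enzyme and no-compound control wells.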
SARS PLpro yeast – SARS-CoV PLP inhibition in yeast. S. cerevisiae expressing SARS-CoV PLpro, growth rescue. 0.19% of 330,000 active. Potency, µM (top dose mostly 32.9 µM), for the others: at the top dose activity, positive = growth rescue, hits mostly activators; calls by dose curve; further: potency means the concentration at half of the fitted maximal effect; 0% is about no effect; nearly all actives have a fitted effect of over 55% in size
AMA1 RON2 block – disrupts binding of P. falciparum AMA1 to RON2; Potency, µM (doses to about 58.2 µM), for inactives: at the highest dose activity change, negative = inhibition, usual class: inhibitors; AID 720542; AlphaScreen AMA1-biotinylated RON2 peptide binding; 0.2% of 360,000 active;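 further: potency means the concentration at half of the fitted maximal effect; 0% = vehicle wells and -100% = peptide control; nearly all actives have a fitted effect of over 45% in size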
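AMA1 (3D7) with his tag at 25 nM final met compounds first, then biotinylated RON2 peptide at 25 nM; detection used donor plus acceptor beads, 10 µg/mL apiece, read by AlphaScreen after 30 min at room temperature.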
Shiga toxin inh – inhibitors of Shiga toxin in Vero cells; Vero cells, Shiga toxin protein synthesis inhibition reporter; inhibition, % at 38.7 µM; 9.2% of 290,000 active; AID 2315; in the data active means inhibition mostly above about 28%, no sharp cut-off; inactive means mostly below about 43%; further: 0% is about no effect
AmpC inh detg – AmpC beta-lactamase inhibition with detergent present; AID 485294; Potency, µM (doses to about 114 µM), inactives show at the highest dose activity change, negative = inhibition, most hits filed as inhibitors; 0.041% of 370,000 active; AmpC hydrolysis of nitrocefin, absorbance 480 nm, 0.01% Triton;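 further: potency means the concentration at half of the fitted maximal effect; 0% = no-compound wells and -100% = no-enzyme wells; nearly all actives have a fitted effect of over 25% in size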
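AmpC (5.3 nM in the dispensed reagent) in 20 mM phosphate pH 7.0 with 0.01% (detergent screen) or 0.0001% Triton X-100 was preincubated with compounds for 15 min at room temperature. Nitrocefin was then added from an 800 uM solution, and hydrolysis was followed at 480 nm.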
Cycloheximide cs – counter-screen hit for Shiga toxin inhibitors, cycloheximide; max response, %; 12% of 300,000 active; AID 2314; cell reporter, cycloheximide protein synthesis inhibition counterscreen; in the data active means max response mostly above about 13%, no sharp cut-off; inactive means mostly below about 14%; further: read at 38.3 µM for the half of the compounds with a filed dose; 0% is about no effect
* = called active by the depositor; ? = inconclusive; nt = not tested or not shown; + = active, no number; [ ] = another dose, or the depositor's remark. Unless noted, the call rests on the fitted dose curve; in most records, active means well fitted curve in the direction sought with a large enough effect; inconclusive means small, poorly fitted or top-dose-only effect, or another doubt; inactive means no such curve, though single readings can be large; an effect the other way counts as inactive or inconclusive.

SMILES | AmpC inh no detg | SARS PLpro yeast | AMA1 RON2 block | Shiga toxin inh | AmpC inh detg | Cycloheximide cs
CC1Cc2cc(S(=O)(=O)NCc3ccccc3)ccc2N1C(=O)C1CCC1 (centres undefined) | -14% | 1% | 4% | 8 | -3% | -2
O=C(Nc1cccc2ncccc12)c1cccc(Br)c1 | -17% | -1% | 25% | 6 | -1% | -1
CCOC(=O)CC1CCCCN1C(=O)c1ccc2oc(CCc3ccccc3)nc2c1 (centres undefined) | 118% | -1% | 11% | 34* | -7% | 17*
O=C(c1ccc2c(c1)OCO2)N1CCN(c2ccc(F)cc2)CC1 | -15% | 10% | -3% | 33 | -4% | 18*
CCCCNC(=O)C[C@@H]1C[C@@]2(C(=O)OC)CC(C)(C)CC=C2N(CCc2ccc(OC)c(OC)c2)C1=O | nt | nt | -6% | nt | nt | nt
Cc1ccc2c(c1)c(=O)c1ccccc1n2CCCC(=O)Nc1ccc(Cl)cc1C | nt | nt | nt | nt | 8% | nt
CC(C)(C)c1ccc(C(=O)NCCN2CCCC2)cc1 | -1% | 1% | -12% | -4 | -2% | 2
CN1CCCN(C(=O)COc2cccc(C(F)(F)F)c2)CC1 | 1% | -8% | -2% | -3 | -13% | -2
COCC(C)NC(=O)c1cc2cc(OC)ccc2[nH]1 (centres undefined) | -5% | -2% | 0% | -4 | 8% | 2
Cc1cccc(Nc2nc3c(s2)CCCC3)c1 | -23% | -24% | -11% | 122* | 2% | 68*
CCOC(=O)[C@]12CCCC=C1N(Cc1cccc3ccccc13)C(=O)[C@H](CC(=O)NCc1cccc3ccccc13)C2 | nt | nt | -6% | nt | nt | nt
CCOC(=O)C(c1ccccc1)C(Nc1ccc(Cl)c(Cl)c1)c1ccccn1 (centres undefined) | 10% | 0% | -5% | -2 | 6% | 30
N#Cc1ccc(/C=C(\C(=O)C(=O)O)c2ccc3ccccc3n2)cc1 | -26% | -1% | 9% | 74* | 5% | 57*
Nc1nc(CCOc2ccc(F)cc2)cs1 | -15% | 0% | -20% | 154* | 1% | 33*
CC(C)(C)c1ccc(S(=O)(=O)NC(=O)C2(C)CCN2C(=O)Cc2cccc3ccccc23)cc1 (centres undefined) | nt | nt | 0% | nt | nt | nt
CC(C)NC(=S)N/N=C/c1ccccc1[N+](=O)[O-] | -21% | 17% | 6% | 46 | 0% | 22*
N#C/C(=C\c1ccc2c(c1)OCCO2)C(=O)Nc1ccc(C(=O)O)cc1 | -13% | -1% | -9% | 113* | -1% | 78*
CC(C)C(=O)Nc1cccc(-c2cn3ccccc3n2)c1 | -22% | 4% | -4% | 17 | -6% | 14*
COc1ccc(NC(=O)c2sc3nc4c(cc3c2N)CCCCCC4)cc1 | nt | nt | nt | nt | 7% | nt
COc1cccc(/C=N/N2CCN(c3ccccc3OC)CC2)c1 | -5% | -4% | ? | + | 3% | 49*
CC(=O)Oc1cccc(/C=C2\Sc3ccccc3C2=O)c1 | -4% | -1% | 5% | 51* | 6% | 28*
CCN1CCN(c2cc(C)c3cc(NC(=S)N4CCCC4)ccc3n2)CC1 | 6% | 3% | 26% | -16 | -7% | -3
O=C(Nc1ccc2nc(SCc3ccccc3)sc2c1)c1cccc(F)c1 | nt | nt | nt | nt | 9% | nt
CCOC(=O)C1CCN(C2=NC(=O)/C(=C/c3ccccc3OC)S2)CC1 | 54% | -1% | 8% | 26 | -2% | 8
O=c1[nH]c2ccc(Cl)cc2c(O)c1-c1ccccc1 | -5% | 1% | 8% | 78* | ? | 27*
SMILES | AmpC inh no detg | SARS PLpro yeast | AMA1 RON2 block | Shiga toxin inh | AmpC inh detg | Cycloheximide cs
COc1cccc2cc(-c3nnc(-c4ccccc4)o3)c(=O)oc12 | -27% | 0% | 14% | 87* | -2% | 39*
CC(OC(=O)c1cnc2ccccc2n1)c1ccccc1Cl (centres undefined) | 0% | -2% | -19% | 69* | -16% | 36*
O=C(NCCCn1ccnc1)c1sc2cccc(F)c2c1Cl | 0% | -6% | -3% | -22 | -10% | 4
Cc1ccccc1OCC(=O)NC1CCCCCCC1 | 4% | 0% | -7% | 59* | -6% | 12
CN(C)c1ccc(CNC(=O)/C=C/[C@H]2O[C@@H](n3cnc4c(NC(=O)c5ccccc5)ncnc43)[C@H](O)[C@@H]2O)cc1 | nt | nt | 0% | nt | nt | nt
O=C(O)Cc1nn(Cc2ccc(Cl)cc2)c(=O)c2ccccc12 | -12% | 0% | 18% | 10 | -5% | 1
O=C(O)Cn1nc(-c2ccccc2)cc1-c1ccccc1 | -25% | -1% | -21% | 9 | -3% | 12
Cc1ccccc1-c1noc(-c2ccccc2C(=O)N2CCCC2)n1 | 63% | -13% | -5% | 2 | -6% | 12
CN(C1=C(NC(=O)c2ccc(Cl)cc2)C(=O)c2ccccc2C1=O)c1ccccc1 | -18% | -24% | 10µM* | 50* | -1% | 20*
COc1ccc2cc(-c3cc(C(=O)OCC(=O)Nc4c(C)n(C)n(-c5ccccc5)c4=O)c4ccccc4n3)ccc2c1 | -25% | -9% | -4% | 53* | -20% | 31*
Clc1ccc(-c2nnc(COc3ncnc4sccc34)o2)cc1 | -6% | -23% | 4% | 34* | ? | 34*
O=C(Nc1ccn(Cc2ccccc2)n1)c1ccc2c(c1)OCO2 | -5%[2.29 µM] | -1% | -6% | 42* | -2% | 24*
O=C(OCC(=O)N1CCCc2ccccc21)c1cc(S(=O)(=O)N2CCOCC2)ccc1F | -6% | -8% | 8% | nt | -6% | nt
COc1ccccc1CNC(=O)CCCC(=O)n1nc(C)c2ccccc21 | 24% | -14% | -3% | 5 | -11% | -2
COCCCC1CCN(C(=O)c2cc(COc3cc(C)ccc3C)on2)CC1 | 131% | nt | -2% | 162* | -1% | 56*
O=c1oc2ccccc2cc1-c1nc(-c2ccccc2)no1 | 14% | 3% | 8% | 107* | 3% | 36*
CN1CCN(C(=O)N(c2ccccc2)c2ccccc2)CC1 | nt | nt | -4% | nt | nt | nt
COc1ccccc1CCNC(=O)C(=O)NCC1OCCN1S(=O)(=O)c1ccccc1 (centres undefined) | 0% | ? | -4% | -5 | -3% | 1
COc1ccc(CC(=O)NC2CC(=O)N(c3ccc(C)c(C)c3)C2)cc1OC (centres undefined) | nt | nt | nt | nt | 3% | nt
Cc1cccc(-n2c(C)cc(/C=N\NC(=O)c3ccco3)c2C)c1 | -21% | 0% | 47% | 96* | 3% | 35*
Nc1nc(N)c(N=Nc2ccc(C(=O)O)cc2)c(N)n1 | -6% | 0% | -10% | 14 | 4% | 3
S=c1[nH]nc(-c2ccc3ncccc3c2)n1-c1ccc2c(c1)OCCO2 | -16% | -1% | 81% | -3 | 2% | 9
Cc1cc(C(=O)COC(=O)[C@H](C)NC(=O)c2ccco2)c(C)n1Cc1ccco1 | -8% | -1% | -25% | 59* | -15% | 35*
O=C(NCCCN1CCOCC1)c1ccc(Cl)cc1Cl | -8% | 14% | -1% | 23 | 0% | 17*
CC(=O)Nc1ccc2c(c1)ncn2C | -5% | 25% | 9% | -4 | -11% | -2
Cc1nc(S/C(=C\c2ccc(OCc3ccccc3Cl)cc2)C(=O)O)n[nH]1 | -24% | 1% | -2% | -13 | -9% | 1
